# Reference: PubChem BioAssay (NCATS)
# Values without a mark were called inactive. Records with an inconclusive call do not appear. Where a call stands in place of a potency, no number is given. Activity calls are given as the source filed them. The call rests on the fitted dose curve; in most records, active means well fitted curve in the direction sought with a large enough effect; inconclusive means small, poorly fitted or top-dose-only effect, or another doubt; inactive means no such curve, though single readings can be large; an effect the other way counts as inactive or inconclusive.
# Experiments:
# [1] = target: Glutathione peroxidase 1 (Homo sapiens) (UniProt P07203); experiment: Primary qHTS Assay for Inhibitors of Recombinant Selenoprotein Glutathione Peroxidase 1 (GPX1) (AID 1845191); further: nearly all actives have a fitted effect of over 65% in size
# Chain of Glutathione peroxidase 1 (Homo sapiens) (P07203 whole entry, looked up): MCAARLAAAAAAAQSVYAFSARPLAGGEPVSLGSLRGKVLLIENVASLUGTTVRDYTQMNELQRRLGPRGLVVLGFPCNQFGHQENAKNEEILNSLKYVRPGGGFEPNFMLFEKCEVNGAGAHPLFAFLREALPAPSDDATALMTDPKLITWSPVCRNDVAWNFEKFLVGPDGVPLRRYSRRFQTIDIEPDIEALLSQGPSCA
# How it was run: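 NADPH consumption tracked by fluorescence at 340/450 nm between t=0 and t=15 min, room temperature. Final mix: 10 nM GPX1, 100 nM glutathione reductase, 1 mM GSH, 0.5 mM NADPH, 0.5 mM cumene hydroperoxide, 0.01% BSA; 30 min compound–enzyme preincubation.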
# [2] = target: Phospholipid hydroperoxide glutathione peroxidase GPX4 (Homo sapiens) (UniProt P36969); experiment: Primary qHTS Assay for Inhibitors of Recombinant Selenoprotein Glutathione Peroxidase 4 (GPX4) (AID 1845192); further: nearly all actives have a fitted effect of over 65% in size; on activity change, negative = inhibition: series mostly up to about 50 µM
# Chain of Phospholipid hydroperoxide glutathione peroxidase GPX4 (Homo sapiens) (P36969 whole entry, looked up): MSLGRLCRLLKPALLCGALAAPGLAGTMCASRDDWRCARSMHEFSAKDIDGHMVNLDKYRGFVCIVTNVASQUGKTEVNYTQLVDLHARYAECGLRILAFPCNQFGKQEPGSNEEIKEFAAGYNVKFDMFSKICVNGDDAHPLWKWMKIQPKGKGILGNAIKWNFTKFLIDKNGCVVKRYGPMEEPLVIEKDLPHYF
# How it was run: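 NADPH consumption followed by fluorescence at 340/450 nm, t=0 and after 15 min at room temperature. Reaction started with cumene hydroperoxide (0.5 mM final) after 30 min compound–GPX4 preincubation; final 200 nM GPX4, 100 nM GR, 1 mM GSH, 0.5 mM NADPH.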
# [3] = target: Luciferin 4-monooxygenase (Photinus pyralis) (UniProt P08659); experiment: Primary firefly luciferase (FLuc) qHTS assay for identification of artifact compounds. (AID 1845220); further: nearly all actives have a fitted effect of over 60% in size; on activity change, negative = inhibition: series mostly up to about 54 µM
# How it was run: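 FLuc 10 nM; luciferin 10 uM; ATP 10 uM; Tris-acetate pH 7.6, Mg-acetate 10 mM; 15 min RT preincubation; 5 min reaction; luminescence.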
# [4] = Primary fluorescence-based thiol-reactive (MSTI) qHTS assay for identification of artifact compounds. (AID 1845221); further: nearly all actives have a fitted effect of over 65% in size; further: potency means the concentration at half of the fitted maximal effect;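 on activity change, negative = thiol reactive: series mostly up to about 54 µM; thiol-reactive compounds lower the probe fluorescence signal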
# How it was run: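 One-hour, room-temperature, dark incubation of compound with 4 uM MSTI in PBS (pH 7.4, 2% DMSO) precedes a fluorescence read at 525 nm excitation, 598 nm emission; Hill-equation fitting yields concentration-response values.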
# [5] = system: Nanoluciferase (engineered Oplophorus gracilirostris luciferase); experiment: Primary Nanoluciferase (NLuc) qHTS assay for identification of artifact compounds. (AID 1845222);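 further: NLuc secreted into diluted conditioned medium of S16 cells; series mostly up to about 54 µM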
# How it was run: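 NLuc from S16 cell medium (1:55) plus test compounds, 15 min, room temperature. Luminescence after Nano-Glo (1:100) addition, 5 min.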
# [6] = Primary redox qHTS assay for identification of artifact compounds. (AID 1845223)
# How it was run: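 Redox-cycling detection via DTT (250 uM final) oxidation coupled to Amplex Red (25 uM)/HRP (250 mU/mL) in HBSS. 15 min preincubation plus 30 min after DTT, room temperature. Ex/Em 525/598 nm; 4-parameter Hill fit against DMSO and 10 uM DA3003.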
Compound,Potency [1],Potency [2],Potency [3],Potency [4],Potency [5],Potency [6],"activity, negative = inhibition [1]","activity change, negative = inhibition [2]","activity change, negative = inhibition [3]","activity change, negative = thiol reactive [4]","activity, negative = inhibition [5]",redox activity (% of DA3003) [6]
C[C@@]1(O)[C@H](O)[C@@H](CO)O[C@H]1n1ccc(N)nc1=O,inactive,inactive,inactive,inactive,inactive,inactive,–,–,–,–,–,–
COC(=O)C12CCC(C)C(C)C1C1=CCC3C4(C)CCC(OC(C)=O)C(C)(C)C4CCC3(C)C1(C)CC2 (stereo not drawn),inactive,inactive,inactive,inactive,inactive,inactive,–,–,–,–,–,–
C[C@H]1CC[C@@H]2N(C1)C[C@@H]1[C@H]([C@@H](O)[C@H](O)[C@]3(O)[C@H]1C[C@@]14OC5(O)[C@@H](C[C@@H](O)[C@@H]31)[C@]4(C)CC[C@@H]5O)[C@]2(C)O,inactive,inactive,inactive,inactive,inactive,inactive,–,–,–,–,–,–
C=CC1(C)CC(OC(=O)/C(C)=C\COC(C)=O)C(C(=C)C(=O)O)C(O)C1C(=C)CO (stereo not drawn),inactive,inactive,inactive,inactive,inactive,inactive,–,–,–,–,–,–
COC(=O)CCC(=O)OC[C@]1(C)CCC[C@@]2(C)C3CC[C@]4(C)C=CC3(CCC12)C4 (stereo partly drawn),inactive,inactive,inactive,inactive,inactive,inactive,–,–,–,–,–,–
C[C@@H]1O[C@@H](O[C@@H]2[C@@H](O)[C@H](O[C@H]3[C@H](O[C@H]4CC[C@@]5(C)C(CC[C@]6(C)C5CC=C5[C@@H]7CC(C)(C)CC[C@]7(C(=O)O[C@@H]7O[C@H](CO)[C@@H](O)[C@H](O)[C@H]7O[C@@H]7O[C@@H](C)[C@H](O[C@@H]8O[C@@H](C)[C@H](O)[C@@H](O)[C@H]8O)[C@@H](O)[C@H]7O)CC[C@]56C)[C@@]4(C)CO)O[C@H](C(=O)O)[C@@H](O)[C@@H]3O)O[C@H](CO)[C@H]2O)[C@H](O)[C@H](O)[C@H]1O (stereo partly drawn),–,–,–,–,–,–,-4.58% [at 9.52 µM],1.11% [at 9.73 µM],-1.57% [at 11.6 µM],155% [at 11.5 µM],0% [at 11.6 µM],1.07% [at 11.5 µM]
CC1(C)CC[C@]2(C(=O)O[C@@H]3O[C@H](CO)[C@@H](O)[C@H](O)[C@H]3O)CC[C@]3(C)C(=CCC4[C@@]5(C)CC[C@H](O[C@@H]6O[C@H](C(=O)O)[C@@H](O)[C@H](O)[C@H]6O)[C@@](C)(CO)C5CC[C@]43C)C2C1 (stereo partly drawn),inactive,inactive,–,–,–,–,–,–,-3.91% [at 11.6 µM],129% [at 11.5 µM],-2.6% [at 11.6 µM],15.6% [at 11.5 µM]
C=C(F)c1sc(CNCCCNc2cc(=O)c3ccccc3[nH]2)c(C)c1Br,inactive,inactive,inactive,inactive,inactive,inactive,–,–,–,–,–,–
COc1c2c(c(CO)c3c1C(=O)OC3)OC1(C)CCC3(O)C(C)(C)OC(=O)CCC3(C)C1C2 (stereo not drawn),inactive,inactive,inactive,inactive,inactive,inactive,–,–,–,–,–,–
O=C(c1ccccc1)c1ccc2nc(NC(=O)c3csc(C4CCN(c5ncnc6ccsc56)CC4)n3)[nH]c2c1,inactive,inactive,inactive,inactive,inactive,inactive,–,–,–,–,–,–
CC1CC2OC3(OC2C(C)(C)O)C1C1(C)CCC24CC25CCC(O[C@@H]2OC[C@@H](O)[C@H](O)[C@H]2O)C(C)(C)C5CC=C4C1(C)C3O (stereo partly drawn),inactive,inactive,inactive,inactive,inactive,inactive,–,–,–,–,–,–
COc1cc2c(cc1O)[C@H](c1ccc(O[C@@H]3O[C@H](CO)[C@@H](O)[C@H](O)[C@H]3O)c(OC)c1)[C@@H](CO)[C@](O)(CO)C2,inactive,inactive,inactive,5.19 µM (active),inactive,inactive,–,–,–,–,–,–
CCCCNc1ncc2c(-c3ccc(F)cc3)nn(CC3CCC(N)CC3)c2n1 (stereo not drawn),inactive,inactive,inactive,inactive,inactive,inactive,–,–,–,–,–,–
CC[C@H](NC(=O)[C@H](CS(=O)(=O)CC1CC1)N[C@@H](c1ccc(F)cc1)C(F)(F)F)C(=O)C(=O)NC1CC1,inactive,inactive,inactive,inactive,inactive,inactive,–,–,–,–,–,–
C[C@@H]1O[C@@H](O[C@H]2[C@H](O)[C@@H](O[C@@H]3O[C@H](CO)[C@@H](O)[C@H](O[C@@H]4O[C@H](CO)[C@@H](O)[C@H](O)[C@H]4O)[C@H]3O)[C@H](O[C@H]3CC[C@@]4(C)C(=CC[C@@H]5C4CC[C@@]4(C)C5C[C@@H]5OC6(CC[C@@](C)(CO[C@@H]7O[C@H](CO)[C@@H](O)[C@H](O)[C@H]7O)O6)[C@@H](C)[C@@H]54)C3)O[C@@H]2CO)[C@H](O)[C@H](O)[C@H]1O (stereo partly drawn),–,–,–,–,–,–,-7.69% [at 9.52 µM],-8.14% [at 9.73 µM],-3.7% [at 11.6 µM],201% [at 11.5 µM],-0.894% [at 11.6 µM],7.08% [at 11.5 µM]
C=C1C(OC(=O)/C(C)=C\C)[C@@]23CCC4[C@@](C)(CCC[C@@]4(C)C(=O)O)C2CC[C@H]1C3OC(C)=O (stereo partly drawn),inactive,inactive,inactive,inactive,inactive,inactive,–,–,–,–,–,–
C/C=C(\C)C(=O)O[C@H]1[C@@H](O[C@]2(COC(=O)CC(C)C)O[C@H](COC(=O)C(C)CC)[C@@H](OC(C)=O)[C@@H]2O)O[C@H](COC(C)=O)[C@@H](O)[C@@H]1O (stereo partly drawn),inactive,inactive,inactive,inactive,inactive,inactive,–,–,–,–,–,–
CNS(=O)(=O)CC1CCC(N(C)c2ncnc3[nH]ccc23)CC1 (stereo not drawn),inactive,inactive,inactive,inactive,inactive,inactive,–,–,–,–,–,–
